This passage reports growth inhibition results from PubChem BioAssay (NCI).

This is part of a sample that, as a whole, favours compounds with a hit. Of some 79,000 tested, about 15% had one in any assay. Unmarked numbers belong to inactive results. Calls of active or inactive are those of the source. Rule as the data show it: active = growth inhibition above about 70%; inactive = the rest.

Assay [1] can be described thus: NCI Yeast Anticancer Drug Screen. Data for the mec2-1 strain (AID 157). The following applies: S. cerevisiae mec2-1 strain, at 50.0 µM, active compounds read high. Put shortly:
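Yeast mec2-1 mutant treated with compound. Readout: growth inhibition vs vehicle controls.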

The nature of assay [2]: NCI Yeast Anticancer Drug Screen. Data for the sgs1 mgt1 strain (AID 161).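 Also: 0% = growth of cultures given vehicle only.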 The following applies: S. cerevisiae sgs1 mgt1 strain, at 50.0 µM, active compounds read high. Put shortly:
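Inhibition of yeast growth, normalised to vehicle-treated controls, is reported for a strain bearing genetic alterations in DNA damage repair.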

Assay [3] can be described thus: NCI Yeast Anticancer Drug Screen. Data for the cln2 rad14 strain (AID 165).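 Also: 0% = growth equal to vehicle treated cultures.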 The conditions noted are these: S. cerevisiae cln2 rad14 strain, at 50.0 µM, active compounds read high. In a few lines: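 cln2 rad14 yeast strain; compound exposure; growth inhibition read vs vehicle controls.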
Assay [4] is described as follows: NCI Yeast Anticancer Drug Screen. Data for the bub3 strain (AID 167). The conditions noted are these: S. cerevisiae bub3 mutant strain, at 50.0 µM, active compounds read high. Put shortly:
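Readout: yeast growth inhibition, expressed relative to vehicle-only wells. The test organism is a mutant strain from a panel with lesions in DNA repair or checkpoint genes.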

Assay [5] in a line: NCI Yeast Anticancer Drug Screen. Data for the mlh1 rad18 strain (AID 175). The conditions noted are these: S. cerevisiae mlh1 rad18 strain growth inhibition; at 50.0 µM; active compounds read high. Put shortly:
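Yeast w/ defined DNA-repair lesions; compound exposure; growth vs vehicle controls → % inhibition.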

`CSCC[C@@H]1C(=O)N(C)[C@H](C(C)(C)C)N1C(=O)c1ccccc1`: the growth inhibition in assay [1] was -12.4%; in assay [2], -7.05%; in assay [3] it was 0.6%; in assay [4], 44.7%; in assay [5], -13.4%.

In the case of `Cc1cc(NC(=O)c2ccccc2)c(Cl)cc1N`, the growth inhibition was -33.9% in assay [1]; -11.9% in assay [2]; -13.4% in assay [3]; -21% in assay [4]; -7.95% in assay [5].

For `C=C1C(=O)C2CCC1C2` (stereo unspecified), the growth inhibition in assay [2] is 23.8%; in assay [3], -3.2%; in assay [4] it was 7.8%; in assay [5] it was 8.25%.

Consider `CCN1CCCC(N2c3ccccc3Sc3ccccc32)C1` (stereo unspecified), for which the growth inhibition is -15.2% in assay [1]; 8% in assay [2]; -58.8% in assay [3]; 8.5% in assay [4]; -4% in assay [5].

`CC(=O)OCC1CCC(COC(C)=O)CC1` (stereo unspecified): the growth inhibition in assay [1] was -30.6%; in assay [2] it was -10.4%; in assay [3], -5.95%; in assay [4] it was 19.7%; in assay [5], -3.9%.

Take `CC(=O)NC(CCc1ccc(Cl)c(Cl)c1)c1cccc(O)c(=O)c1` (stereo unspecified): the growth inhibition in assay [1] was 92% (active); in assay [2] it was 86% (active); in assay [3], 63.7%; in assay [4] it was 82.5% (active); in assay [5], 88.9% (active).

Turning to `NS(=O)(=O)c1cc(=O)[nH]c(=O)[nH]1`, the growth inhibition in assay [2] was -0.5%; in assay [3] it was -4%; in assay [5] it was 3.4%.

For the molecule `O=S(Cc1ccccc1)/C(=C/NC(=S)Nc1cc(Cl)ccc1Cl)c1ccccc1` (stereo unspecified), the growth inhibition in assay [3] is 5.6%; in assay [4], 5.35%; in assay [5] it was 7.1%.

As for `Cc1ccnc(Nc2nc3ccccc3[nH]2)n1`, the growth inhibition in assay [1] was -10.9%; in assay [2], 4.5%; in assay [3], 14.1%; in assay [4], 8.6%; in assay [5] it was 8.85%.

For `Nc1nc2nnc(-c3ccccc3)c(-c3ccccc3)n2n1`, the growth inhibition in assay [1] was 14.1%; in assay [4], 9.65%; in assay [5] it was -8.8%.

For `Cc1ccc2nc(-c3ccc(N=Cc4ccccc4O)cc3)sc2c1`, the growth inhibition is 12.9% in assay [1]; 6.5% in assay [2]; -6% in assay [3]; 27.9% in assay [4]; 12.3% in assay [5].

On to `NC(=O)OCCO`, for which the growth inhibition was 6.45% in assay [1], 10.9% in assay [2], -2.35% in assay [4] and 26.5% in assay [5].

With `CS(=O)CC(=N\O)/C(CS(C)=O)=N\O` (stereo unspecified), the growth inhibition was -4.45% in assay [1], 4.5% in assay [2], -2.8% in assay [4] and 9.2% in assay [5].

Take `CCN(CC)CCOC(=O)Nc1c(C(C)C)cccc1C(C)C`: the growth inhibition in assay [1] was -24.3%; in assay [2] it was 14.3%; in assay [3], 15.4%; in assay [4], 13%; in assay [5] it was 2.15%.

Regarding `Nc1ncnc2c1ncn2C1OC(CO)C2OC21` (stereo unspecified), the growth inhibition is -7.85% in assay [1]; 2.05% in assay [2]; 12.5% in assay [3]; -5.95% in assay [4]; -30.4% in assay [5].
